Hits are enriched below; roughly 10% of the tested compounds scored in any of these assays.
G9a block = blocks human histone lysine methyltransferase G9a; Q96KQ7; G9a H3K9 monomethylation, AlphaScreen, 2 h; Potency, µM (top dose mostly 102 µM), for inactives: at the highest dose activity, negative = inhibition, most hits filed as inhibitors; hit rate 8.8% among 350,000; AID 504332; further: on the % scale 0 is the no-effect control and ±100 the full control effect; nearly all actives have a fitted effect of over 75% in size
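Methyltransferase reactions run at room temperature for 2 h (20 nM enzyme, 500 nM biotin-H3K9 peptide, 20 uM SAM) after a 15 min compound preincubation; product detected by AlphaScreen beads and anti-H3K9me1 antibody.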
GLS inhibitor = inhibitors of human glutaminase (GLS); O94925; GLS enzymatic activity, qHTS titration; Potency, µM (top dose mostly 45.5 µM), for the others: at the top dose activity change, negative = inhibition, actives largely listed as inhibitors; hit rate 0.21% among 410,000; further: on the % scale 0 is the no-effect control and ±100 the full control effect
Target sequence (O94925 whole entry, looked up): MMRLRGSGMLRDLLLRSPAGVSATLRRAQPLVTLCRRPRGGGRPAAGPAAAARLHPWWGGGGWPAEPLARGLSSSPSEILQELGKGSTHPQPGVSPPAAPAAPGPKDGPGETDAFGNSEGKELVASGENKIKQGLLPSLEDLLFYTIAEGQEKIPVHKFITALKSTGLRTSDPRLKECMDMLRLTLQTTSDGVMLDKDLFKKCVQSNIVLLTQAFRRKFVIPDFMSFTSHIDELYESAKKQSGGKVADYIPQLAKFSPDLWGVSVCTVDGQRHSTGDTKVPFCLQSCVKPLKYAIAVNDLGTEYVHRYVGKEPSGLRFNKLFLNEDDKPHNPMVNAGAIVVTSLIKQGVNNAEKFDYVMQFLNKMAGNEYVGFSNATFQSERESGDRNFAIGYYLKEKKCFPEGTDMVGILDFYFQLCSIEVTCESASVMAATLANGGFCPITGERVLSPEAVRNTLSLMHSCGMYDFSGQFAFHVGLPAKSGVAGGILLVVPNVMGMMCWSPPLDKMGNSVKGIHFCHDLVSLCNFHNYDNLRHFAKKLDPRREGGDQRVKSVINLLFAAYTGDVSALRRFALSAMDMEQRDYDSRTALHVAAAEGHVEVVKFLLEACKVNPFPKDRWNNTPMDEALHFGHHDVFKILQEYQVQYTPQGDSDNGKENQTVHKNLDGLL
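Assay buffer: 45 mM KH2PO4 pH 8.2, 0.02% Tween-20. hKGA acts on L-glutamine (1 mM solution added); product glutamate is reported by an oxidase/peroxidase Amplex Red coupling, with fluorescence taken at baseline and 30 min.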
BAZ2B block = BAZ2B (human) inhibition | Q9UIF8 | AlphaScreen BAZ2B-H3K14Ac peptide displacement | Potency, µM (top dose mostly 114 µM), without a hit: top-dose activity change, negative = inhibition, most hits filed as inhibitors | hit rate 4.4% among 360,000 | AID 504333; further: on the % scale 0 is the no-effect control and ±100 the full control effect; nearly all actives have a fitted effect of over 60% in size
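Compounds, titrated to a top concentration of 110 uM, were incubated 30 min at room temperature with preformed BAZ2B/acetyl-K14 H3 peptide complex (50 nM each). Proximity signal was measured by AlphaScreen after 20 min with beads.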
HP1b binding inh = inhibitors of HP1-beta chromodomain binding to methylated histone tails; P83916; AlphaScreen HP1-beta / biotin-H3K9me3 peptide binding; Potency, µM (titrated, usually from 114 µM), for the others: at the top dose activity change, negative = inhibition, hits mostly inhibitors; hit rate 0.56% among 390,000; further: nearly all actives have a fitted effect of over 70% in size
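HP1-beta protein (50 nM final) preincubated 30 min at room temperature with biotinylated H3(1-18)K9me3 peptide (50 nM) in PBS pH 7.4, 0.01% Tween-20, then compound added for 30 min. AlphaScreen streptavidin donor/nickel chelate acceptor beads (10 ug/mL final), 30 min dark, luminescence read.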
JMJD2A Tudor = blocks the human JMJD2A Tudor domain; O75164; AlphaScreen JMJD2A-Tudor / H3K4me3 peptide binding; hit rate 4.4% among 390,000; Potency, µM (series often up to 114 µM), for the others: at the top dose activity change, negative = inhibition, hits mostly inhibitors; further: on the % scale 0 is the no-effect control and ±100 the full control effect; nearly all actives have a fitted effect of over 50% in size
The depositor's hits bear a star; ? = inconclusive; · = not tested or not shown; [ ] = another dose, or the depositor's remark. The call rests on the fitted dose curve; in most records, active means well fitted curve in the direction sought with a large enough effect; inconclusive means small, poorly fitted or top-dose-only effect, or another doubt; inactive means no such curve, though single readings can be large; an effect the other way counts as inactive or inconclusive. Potency means the concentration at half of the fitted maximal effect.

SMILES	G9a block	GLS inhibitor	BAZ2B block	HP1b binding inh	JMJD2A Tudor
COc1cc(C(=S)N2CCOCC2)ccc1OC(=O)c1ccccc1C	·	0%	?	-5%	-27%
Cc1ccc(Nc2nc(N/N=C/c3c[nH]c4ccccc34)nc(N3CCOCC3)n2)cc1	?	-3%	45µM*	-36%	45µM*
COCc1cc(CN2CCCC(C(=O)Nc3ccc(-c4ccco4)cc3)C2)ccc1OC (stereo not given)	8.9µM*	15%	?	?	?
COc1cccc(/C=N/Nc2nc3ccccc3[nH]2)c1OC	·	?	-36%	23%	-23%
O=C(NCc1n[nH]c(=S)n1-c1ccccc1)c1ccc(S(=O)(=O)N2CCCCC2)cc1	8.9µM*	0%	9%	22%	?
C=CCn1c(SCC(=O)c2ccc(O)c(O)c2)nnc1-c1cccc(OC)c1	-4%[0.501 µM]	0%	50µM*	14%	?
CCOC(=O)c1c(-c2ccc(C)o2)csc1NC(=S)NC(=O)c1ccccc1Br	32µM*	0%	-10%	?	?
Cc1[nH][nH]c(=O)c1C(c1cc2c(cc1Br)OCO2)c1c(C)[nH][nH]c1=O	50µM*	-26%	-4%	27%	-2%[11.4 µM]
CN(Cc1ccccc1)C(=O)NC1CCCCC1	26%[59 µM]	2%	45%	36%	-2%
Nc1cccc2c3c(oc12)CCCC3	40µM*	14%	-27%	21%	-28%
Cc1ccc(C=C2SC(=S)N(CCCC(=O)Nc3cccc(C(=O)O)c3)C2=O)cc1	·	15%	·	·	·
Nc1c(C(=O)N2CCCCC2)sc(=S)n1-c1ccccc1	?	-8%	?	14µM*	50µM*
Fc1ccc(CSc2nnc3ccccn23)c(Cl)c1	-34%	-2%	-6%	48%	-7%
CN(C)c1ccc(C2SCCN2C(=O)c2ccc([N+](=O)[O-])cc2)cc1 (stereo not given)	?	29%	45µM*	?	?
Cc1ccc(-n2c(SCC(=O)NCC3CCCO3)nnc2-c2ccoc2C)cc1 (stereo not given)	?	-1%	1%	68%	-21%
N#Cc1c(N)n(CCOC(=O)c2cccc([N+](=O)[O-])c2)c2nc3ccccc3nc12	14%[59 µM]	-4%	-10%	32%	-4%
CCCC(C)NC(=O)c1sc2nc3n(c(=O)c2c1C)CCC3 (stereo not given)	-1%	4%	-2%	46%	-4%
N#Cc1ccc(NC(=O)COC(=O)CCc2nc3ccccc3c(=O)[nH]2)cc1	50µM*	-10%	3%	20%	0%
CCOC(=O)c1cc2cc(OCc3ccccc3)ccc2nc1C	260%	0%	71%	245%	171%
O=S(=O)(NCc1ccccc1)c1ccc(NC(=S)NCc2ccco2)cc1	50µM*	9%	?	-16%	?
N#Cc1ccc(COC(=O)c2cc(=O)c3ccccc3o2)cc1	-1%	0%	-9%	17%	-16%
COc1ccc(-c2[nH]ncc2CN2CCCC(C(=O)c3cccc(OC)c3)C2)cc1 (stereo not given)	45µM*	4%	-4%	17%	-26%
O=C(CSc1nnc2c(n1)[nH]c1ccc(F)cc12)N1CCOCC1	-2%	1%	-3%	29%	-5%
Cc1ccc(-n2c(N)c(C(=O)Nc3ccccc3F)sc2=S)cc1C	22µM*	-16%	?	?	?
CCCCON1C(=O)c2cccc3cccc(c23)C1=O	11%	-5%	?	31%	6%
SMILES	G9a block	GLS inhibitor	BAZ2B block	HP1b binding inh	JMJD2A Tudor
CCN1CCN(c2ccc(S(=O)(=O)N3CCCCC3)cc2NC(=O)/C=C/c2ccc(F)cc2)CC1	1.3µM*	-11%	-29%	-2%	-21%
COc1cc(S(=O)(=O)N2CCOCC2)ccc1NC(=O)COC(=O)CC12CC3CC(CC(C3)C1)C2	1.4µM*	-2%	-2%	41%	-20%
CC(C)(C)c1ccc(-c2nnc3sc(-c4ccccn4)nn23)cc1	32µM*	-2%	?	-6%	-26%
COc1cccc(C=NNc2nnc(NN=Cc3cccc(OC)c3OC)c3ccccc23)c1OC	·	19%	·	?	35µM*
Cc1ccc(-n2c(C)cc(/C=N/NC(=O)c3ccncc3)c2C)c(C)c1	?	0%	45µM*	6%	?
CC(=O)N1CCC2(CC1)C/C(=N\NC(=S)Nc1ccccc1F)c1cc(O)ccc1O2	16µM*	24%	-33%	?	?
CCN(CC)c1ccc(NS(=O)(=O)c2ccc3c(c2)oc(=O)n3C)c(C)c1	40µM*	24%	-16%	?	?
COc1ccccc1NC(=O)C1=C(C)Nc2nc(SCc3ccccc3F)nn2C1c1cccnc1 (stereo not given)	-12%[59 µM]	-8%	-29%	16%	-10%
COc1cc(/C=N/Nc2ccc(Cl)c(C(=O)O)c2)ccc1OC(=O)c1cccs1	25µM*	40%	?	-7%	?
Cc1ccc2c(C)c(C(=O)N(Cc3ccncc3)CC3CCCO3)oc2c1C (stereo not given)	·	0%	-10%	14%	-28%
Cc1ccccc1NC(=O)CSC(N)=O	?	19%	-16%	38%	-4%
Cc1nn(-c2ccccc2)c(C)c1/C=N/n1c(-c2ccc(C(C)(C)C)cc2)n[nH]c1=S	29%[0.501 µM]	-28%	?	?	?
Cc1[nH]nc2c1/C(=N\O)CC(C)(C)C2	2%[2.33 µM]	25%	1%	8%	-11%
S=C(NCCCN1CCOCC1)NC1CCCC1	2%	1%	-11%	-17%	-30%
CCOC(=O)C1=C(c2ccccc2)NC(SC)=C(C#N)C1c1ccco1 (stereo not given)	45µM*	16%	-33%	40%	?
c1c2c(cc3sc(N4CCCCC4)nc13)OCO2	10µM*	-3%	?	-31%	-35%
Cc1cccc(C(=O)Nc2nnc(-c3ccncc3)o2)c1	-7%	-1%	22µM*	31%	?
O=C(Nc1nc2c(s1)CN(Cc1ccccc1)CC2)C1CCC1	45µM*	-11%	?	14%	-23%
NC(=O)c1ccc(-c2ccc(Br)cc2)o1	50µM*	0%	-35%	-15%	-28%
COc1cccc(C(C2=C(O)CC(C)(C)CC2=O)C2C(=O)CC(C)(C)CC2=O)c1 (stereo not given)	45µM*	44%	1%	43%	-15%
O=S1(=O)CCN(Cc2cccc(Cl)c2)CC1	-4%	5%	-1%	14%	-24%
O=C(CN1CCSCC1)N/N=C/c1ccccc1F	1%[12.7 µM]	-22%	50µM*	?	3.2µM*
CC(=O)N1c2ccc(S(=O)(=O)NCC3CCC(C(=O)Nc4ncccc4C)CC3)cc2CC1C (stereo not given)	76%	-3%	-23%	1%	-18%
Cc1sc(NC(=O)C2CCCC2)c(C#N)c1C	7.1µM*	3%	-1%	?	-19%
Cc1cc(C)cc(OCCSc2nc(-c3ccc(C(C)(C)C)cc3)nc3cc(=O)[nH]n23)c1	-10%[59 µM]	4%	-17%	3%	-36%
CCCN(C(=O)c1cc2c(=O)oc3ccc(C)cc3c2s1)c1ccc(OCC)cc1	10%[59 µM]	5%	-4%	46%	-1%
Nc1sccc1C(=O)c1ccccc1	45µM*	15%	-9%	-15%	-36%

Screening data as filed in PubChem.
